An excerpt weighted towards active compounds, which were near 21% of everything screened.
AMA1 RON2 block: qHTS for Inhibitors of AMA1-RON; Towards Development of Antimalarial Drug Lead: Primary Screen; Plasmodium falciparum AMA1 (3D7) - RON2 peptide interaction; AlphaScreen AMA1-biotinylated RON2 peptide binding; Potency, µM (doses to about 58.2 µM), for inactives: at the highest dose activity change, negative = inhibition, most hits filed as inhibitors; 360,000 compounds, 0.2% hits; AID 720542, 2013;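 note: potency is the fitted concentration of half-maximal effect; 0% = vehicle wells and -100% = peptide control; nearly all actives have a fitted effect of over 45% in size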
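AMA1 (3D7) with his tag at 25 nM final met compounds first, then biotinylated RON2 peptide at 25 nM; detection used donor plus acceptor beads, 10 µg/mL apiece, read by AlphaScreen after 30 min at room temperature.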
CHX counter: Cycloheximide Counterscreen for Small Molecule Inhibitors of Shiga Toxin; cell reporter, cycloheximide protein synthesis inhibition counterscreen; max response, %; 300,000 compounds, 12% hits; in the data active = max response mostly above about 13%, no sharp cut-off; inactive = mostly below about 14%; note: read at 38.3 µM for the half of the compounds with a filed dose; 0% is about no effect
HCV inh: qHTS Assay for Inhibitors of Hepatitis C Virus (HCV); Potency, µM (top dose mostly 41.8 µM), for the others: top-dose activity change, negative = inhibition, hits mostly inhibitors; Huh7.5.1 HCVcc-Cre infection, luciferase reporter, 44 h; 340,000 compounds, 3.4% hits; AID 651820, 2012; note: potency is the fitted concentration of half-maximal effect; % is set by controls: 0 for no effect and ±100 for the full control effect
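Antiviral activity was scored by luciferase reporter output from cells infected with HCVcc-Cre (~0.5 moi) in presence of compound, 44 h infection period, cells seeded 1,000/well 4 h prior.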
Pf growth 48h: Primary qHTS for delayed death inhibitors of the malarial parasite plastid, 48 hour incubation; P. falciparum luciferase growth in erythrocytes, 48 h; Potency, µM (titrated, usually from 28.7 µM), for the others: at the highest dose activity change, negative = inhibition, usual class: inhibitors; 310,000 compounds, 5.9% hits; note: potency is the fitted concentration of half-maximal effect; % is set by controls: 0 for no effect and ±100 for the full control effect
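Luciferase-expressing P. falciparum in infected erythrocytes (2% hematocrit, 0.1% parasitemia final) in RPMI 1640/0.5% Albumax were exposed to compound for 48 hours at 37 C, 5% CO2; growth read as luminescence.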
Pf growth 96h: Primary qHTS for delayed death inhibitors of the malarial parasite plastid, 96 hour incubation | P. falciparum luciferase reporter growth, 96 h | Potency, µM (doses to about 28.7 µM), inactives show top-dose activity change, negative = inhibition, actives largely listed as inhibitors | 320,000 compounds, 6.9% hits; note: potency is the fitted concentration of half-maximal effect; % is set by controls: 0 for no effect and ±100 for the full control effect
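Two-generation exposure (96 h) targets delayed-death phenotype. Reporter parasites carrying integrated firefly luciferase, in red cells at 2% hematocrit and 0.05% parasitemia final, kept at 37 C, 5% CO2; luminescence loss indicates inhibition.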
Shiga toxin inh: A qHTS for Small Molecule Inhibitors of Shiga Toxin; Vero cells, Shiga toxin protein synthesis inhibition reporter; AID 2315, 2010; inhibition, % at 38.7 µM; 290,000 compounds, 9.2% hits; in the data active = inhibition mostly above about 28%, no sharp cut-off; inactive = mostly below about 43%; note: 0% is about no effect
Active calls of the source: *; [ ] = another dose, or the depositor's remark. Unless noted, calls come from the whole dose curve; as a rule, active = well fitted curve in the direction sought with a large enough effect; inconclusive = small, poorly fitted or top-dose-only effect, or another doubt; inactive = no such curve, though single readings can be large; an effect the other way counts as inactive or inconclusive.

Results for OC1(c2ccccc2)c2ccccc2-c2ncccc21 (stereo not drawn) ?
AMA1 RON2 block: 24%; CHX counter: 0; HCV inh: 12%; Pf growth 48h: -10%; Pf growth 96h: inconclusive; Shiga toxin inh: -4

Results for CCOC(=O)c1c(-c2ccc(C)o2)csc1NC(=O)CSc1nnc(C)s1 ?
AMA1 RON2 block: -8%; CHX counter: -1; HCV inh: inconclusive; Pf growth 48h: 12µM*; Pf growth 96h: 169%; Shiga toxin inh: -7

How did CCCC(=O)Nc1cc(C)cn(Cc2c(F)cccc2Cl)c1=O do in these assays?
AMA1 RON2 block: 2%; CHX counter: 0; HCV inh: inconclusive; Pf growth 48h: -4%; Pf growth 96h: inconclusive; Shiga toxin inh: -1

What do the screens show for `CCCCCC(=O)N1C[C@H](O)[C@@H](n2cc(C3CC3)nn2)C[C@@H]1c1ccc(C)cc1`?
AMA1 RON2 block: 7%

Results for Cc1cccc(-c2ncc(CN3CCCC(CO)(Cc4ccccc4C)C3)cn2)c1 (stereo not drawn) ?
AMA1 RON2 block: 0%; CHX counter: 16; HCV inh: inconclusive; Pf growth 48h: inconclusive; Pf growth 96h: inconclusive; Shiga toxin inh: 23

What do the screens show for `COc1cc(CNS(=O)(=O)c2ccc3c(c2)CC(C)N3C(=O)C2CCC2)cc(OC)c1OC` (stereo not drawn)?
AMA1 RON2 block: -4%; CHX counter: 1; HCV inh: 10µM*; Pf growth 48h: -29%; Pf growth 96h: inconclusive; Shiga toxin inh: 15

Results for O=C(CCN1C(=O)c2ccccc2S1(=O)=O)N1CCN(c2cccc(Cl)c2)CC1 ?
AMA1 RON2 block: -1%; HCV inh: 1%; Pf growth 48h: -17%; Pf growth 96h: 8%

How did Cc1cc(C)cc(NC(=O)C(=O)NCc2ccccn2)c1 do in these assays?
AMA1 RON2 block: 17%; CHX counter: -2; HCV inh: 0%; Pf growth 48h: 10%; Pf growth 96h: 28%; Shiga toxin inh: -6

How did Cc1ccc(NC(=O)C(=O)NCC2OCCc3ccccc32)cc1 (stereo not drawn) do in these assays?
AMA1 RON2 block: -1%; CHX counter: 7; HCV inh: 2%; Pf growth 48h: 43%; Pf growth 96h: 13%; Shiga toxin inh: 11

How did COc1ccc(Cl)cc1NC(=O)CCn1cnc2ccccc2c1=O do in these assays?
AMA1 RON2 block: 1%; CHX counter: 0; HCV inh: 11µM*; Pf growth 48h: -13%; Pf growth 96h: 7%; Shiga toxin inh: -3

How did Cc1c(OCC(=O)Nc2cccnc2)ccc2c3c(c(=O)oc12)CCC3 do in these assays?
AMA1 RON2 block: -3%; CHX counter: 20*; HCV inh: -1%; Pf growth 48h: -23%; Pf growth 96h: inconclusive; Shiga toxin inh: 23

What do the screens show for `O=C(CSc1n[nH]c(=O)n1Cc1ccccc1)Nc1ccc(F)c(F)c1F`?
AMA1 RON2 block: 1%; CHX counter: 3; HCV inh: inconclusive; Pf growth 48h: -24%; Pf growth 96h: -1%; Shiga toxin inh: -14

What do the screens show for `CN(C)C(Cc1ccccc1)C(=O)c1ccccc1` (stereo not drawn)?
AMA1 RON2 block: -9%; CHX counter: 33*; HCV inh: 3%; Pf growth 48h: 9%; Pf growth 96h: inconclusive; Shiga toxin inh: 65*

How did Cn1cc(Br)c(C(=O)Nc2sc3c(c2C(N)=O)CCC3)n1 do in these assays?
AMA1 RON2 block: 9%; CHX counter: 30*; HCV inh: inconclusive; Pf growth 48h: 31%; Shiga toxin inh: 52*

What do the screens show for `COc1cc(OC)cc(C(=O)N[C@H](C(=O)OCC(=O)N2CCc3ccccc32)C(C)C)c1`?
AMA1 RON2 block: -8%; CHX counter: 9; HCV inh: -4%; Pf growth 48h: inconclusive; Pf growth 96h: 3%; Shiga toxin inh: 12

How did CCc1cccc(N(C(=O)c2csnn2)C(C(=O)NC2CCCCC2)c2ccncc2)c1 (stereo not drawn) do in these assays?
AMA1 RON2 block: 0%; CHX counter: 1; HCV inh: 6%; Pf growth 48h: 0%; Pf growth 96h: 12%; Shiga toxin inh: -7

How did Cc1nonc1C(=O)N/N=C/c1cc2c(cc1Br)OCO2 do in these assays?
AMA1 RON2 block: 0%; CHX counter: 28*; HCV inh: -3%; Pf growth 48h: 7%; Pf growth 96h: -24%; Shiga toxin inh: 46

How did COC(=O)c1cccc(NC(=O)c2cccc(OC)c2)c1 do in these assays?
AMA1 RON2 block: inconclusive; CHX counter: 53*; HCV inh: -10%; Pf growth 48h: 160%; Pf growth 96h: 27%; Shiga toxin inh: 104*

How did Cc1cc2[nH]c3c4ccccc4nc(C)c3c2cc1C do in these assays?
AMA1 RON2 block: -21%; HCV inh: 13µM*

How did O=C1N=C(N2CCOCC2)S/C1=C/c1ccc(-c2ccc(F)cc2)o1 do in these assays?
AMA1 RON2 block: 19%; CHX counter: 2; HCV inh: inconclusive; Pf growth 48h: inconclusive; Pf growth 96h: inconclusive; Shiga toxin inh: -9

What do the screens show for `CCCSC1=N/C(=C/c2ccsc2)C(=O)N1c1ccccc1`?
AMA1 RON2 block: 10%; CHX counter: -2; HCV inh: inconclusive; Pf growth 48h: inconclusive; Pf growth 96h: 11%; Shiga toxin inh: -4

What do the screens show for `Cc1ccc(C(=O)Oc2ccc(/C=C3\C(=N)N4N=C(N5CCOCC5)SC4=NC3=O)cc2)cc1`?
AMA1 RON2 block: 158%; CHX counter: 26*; HCV inh: 8%; Pf growth 48h: 39%; Pf growth 96h: inconclusive; Shiga toxin inh: 59*

How did N#C/C(=C\c1ccc(F)c(Br)c1)C(=O)NC1CC1 do in these assays?
AMA1 RON2 block: -3%; CHX counter: 30*; HCV inh: 4%; Pf growth 48h: 97%; Pf growth 96h: inconclusive; Shiga toxin inh: 42*

How did CNC[C@@H]1Oc2cc(Br)ccc2S(=O)(=O)N([C@@H](C)CO)C[C@@H]1C do in these assays?
AMA1 RON2 block: -3%

What do the screens show for `O=C(O)C1CCCCC1C(=O)NCc1ccccc1` (stereo not drawn)?
AMA1 RON2 block: -4%; CHX counter: -1; HCV inh: 4%; Pf growth 96h: -18%; Shiga toxin inh: -1

Compound activity: PubChem BioAssay, National Center for Advancing Translational Sciences (NCATS)
